Targets with a hit are over-represented here; the source holds about 7,900 in all. About 0.6% of all pairs of compound and target were hits.
Tests used:
Assay in all cases: log2 fold change, soluble protein after heating vs DMSO (PISA); higher = thermal stabilisation; K562 cells, 10 uM, 30 min; active = over 0.2 and 3.5 SD of the protein, either way, in both replicates (recomputed)
[1] = compound: COC1=CC=C(C=C1)CN2C=CC3=C2C=C(C=C3)C(=O)NO
Summary of the method: (§1)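 Values are thermal stability changes relative to control samples and are taken from duplicates. They are stated as log2 fold changes. Before quantification by TMTpro 16plex LC-MS/MS with equalised channel sums, K562 cells at 2×10^6 cells/mL were treated with 10 μM compound for 30 min, heated in aliquots for 3 min across 48°C-58°C, pooled, extracted in PBS with 0.5% NP-40 at 4°C, and centrifuged at 21,000xg for 90 min to give the soluble supernatant.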

filanesib = compound: CON(C)C(=O)N1N=C(c2cc(F)ccc2F)S[C@@]1(CCCN)c1ccccc1 [filanesib]
Summary of the method: as §1

zotarolimus = compound: CO[C@H]1C[C@@H]2CC[C@@H](C)[C@@](O)(O2)C(=O)C(=O)N2CCCC[C@H]2C(=O)O[C@H]([C@H](C)C[C@@H]2CC[C@H](n3cnnn3)[C@H](OC)C2)CC(=O)[C@H](C)/C=C(\C)[C@@H](O)[C@@H](OC)C(=O)[C@H](C)C[C@H](C)/C=C/C=C/C=C/1C [zotarolimus]
Summary of the method: as §1

idasanutlin = compound: COc1cc(C(=O)O)ccc1NC(=O)[C@@H]1N[C@@H](CC(C)(C)C)[C@](C#N)(c2ccc(Cl)cc2F)[C@H]1c1cccc(Cl)c1F [idasanutlin]
Summary of the method: as §1

alisertib = compound: COc1cc(Nc2ncc3c(n2)-c2ccc(Cl)cc2C(c2c(F)cccc2OC)=NC3)ccc1C(=O)O [alisertib]
Summary of the method: as §1

[2] = compound: COc1cc2nc(-c3cc(F)ccc3O)nc(N[C@@H]3CNC[C@H]3C(C)(C)O)c2cc1OC
Summary of the method: as §1

gefitinib = compound: COc1cc2ncnc(Nc3ccc(F)c(Cl)c3)c2cc1OCCCN1CCOCC1 [gefitinib]
Summary of the method: as §1

[3] = compound: COc1cccc2cc(-c3nc([C@H]4CC[C@H](C(=O)O)CC4)n4ncnc(N)c34)[nH]c12
Summary of the method: as §1

lapatinib = compound: CS(=O)(=O)CCNCc1ccc(-c2ccc3ncnc(Nc4ccc(OCc5cccc(F)c5)c(Cl)c4)c3c2)o1 [lapatinib]
Summary of the method: as §1

pictilisib = compound: CS(=O)(=O)N1CCN(Cc2cc3nc(-c4cccc5[nH]ncc45)nc(N4CCOCC4)c3s2)CC1 [pictilisib]
Summary of the method: as §1

Measured: log2 fold change

CLN5 (UniProt O75503)
inactive: [1] 0.021 | filanesib -0.385 | zotarolimus 0.075 | idasanutlin 0.049 | alisertib 0.265 | [2] -0.65 | gefitinib -0.341 | [3] 0.27 | lapatinib -0.028

COMMD2 (UniProt Q86X83)
inactive: [1] -0.039 | filanesib 0.058 | zotarolimus 0.124 | idasanutlin -0.058 | alisertib -0.126 | [2] 0.076 | gefitinib 0.018 | [3] 0.001 | lapatinib 0.02 | pictilisib 0.007

C4A (UniProt P0C0L4)
inactive: [1] 0.042 | filanesib 0.014 | idasanutlin 0.068 | alisertib -0.005 | [2] 0.001 | gefitinib -0.198 | [3] 0.175 | lapatinib -0.078 | pictilisib -0.291
active: zotarolimus -0.615

CTBS (UniProt Q01459)
inactive: [1] -0.006 | filanesib -0.038 | zotarolimus 0.002 | idasanutlin 0.018 | alisertib -0.032 | [2] 0.026 | gefitinib 0.01 | [3] 0.055 | lapatinib 0.004 | pictilisib -0.068

CDK11B (UniProt P21127)
inactive: [1] -0.253 | filanesib -0.009 | zotarolimus -0.046 | idasanutlin -0.094 | alisertib 0.011 | [2] 0.151 | gefitinib 0.095 | [3] 0.097 | lapatinib -0.069 | pictilisib -0.057

CHERP (UniProt Q8IWX8)
inactive: [1] 0.04 | filanesib 0.266 | zotarolimus 0.051 | idasanutlin 0.063 | alisertib 0.002 | [2] -0.227 | gefitinib -0.02 | [3] 0.002 | lapatinib -0.023 | pictilisib 0.038

CD81 (UniProt P60033)
inactive: [1] -0.051 | filanesib 0.049 | zotarolimus 0.003 | idasanutlin -0.014 | alisertib -0.007 | [2] 0.008 | gefitinib 0.043 | [3] 0.052 | lapatinib -0.032 | pictilisib 0.138

CDC42BPA isoform 6 (UniProt Q5VT25)
active: [2] -1.1
inactive: [1] -0.005 | filanesib 0.009 | zotarolimus 0.081 | idasanutlin 0.004 | alisertib -0.04 | gefitinib -0.096 | [3] -0.027 | lapatinib 0.106 | pictilisib 0.118

CSTF3 (UniProt Q12996)
UniProt Q12996, sequence (Q12996 whole entry, looked up): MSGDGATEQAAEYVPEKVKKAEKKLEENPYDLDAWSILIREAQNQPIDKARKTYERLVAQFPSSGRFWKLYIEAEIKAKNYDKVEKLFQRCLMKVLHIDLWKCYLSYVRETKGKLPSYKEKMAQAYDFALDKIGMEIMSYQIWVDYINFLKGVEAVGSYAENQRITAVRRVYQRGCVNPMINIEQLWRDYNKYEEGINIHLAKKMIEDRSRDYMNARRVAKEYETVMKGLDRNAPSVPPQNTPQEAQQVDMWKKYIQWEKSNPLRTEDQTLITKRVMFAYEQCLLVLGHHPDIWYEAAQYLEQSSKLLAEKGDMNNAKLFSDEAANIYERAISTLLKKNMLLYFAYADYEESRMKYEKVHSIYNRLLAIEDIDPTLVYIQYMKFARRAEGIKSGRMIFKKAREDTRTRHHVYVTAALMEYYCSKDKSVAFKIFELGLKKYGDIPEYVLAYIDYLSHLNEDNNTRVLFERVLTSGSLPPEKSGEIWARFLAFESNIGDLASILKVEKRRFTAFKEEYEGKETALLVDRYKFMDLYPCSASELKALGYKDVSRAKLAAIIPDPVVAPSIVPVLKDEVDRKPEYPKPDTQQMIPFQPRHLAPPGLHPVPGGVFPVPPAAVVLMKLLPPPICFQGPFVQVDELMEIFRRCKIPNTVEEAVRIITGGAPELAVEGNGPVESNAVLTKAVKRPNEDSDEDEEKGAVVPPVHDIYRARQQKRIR
inactive: [1] -0.008 | filanesib -0.041 | zotarolimus -0.033 | idasanutlin -0.087 | alisertib -0.056 | [2] 0.176 | gefitinib -0.005 | [3] 0.022 | lapatinib -0.012 | pictilisib 0.066

CCNH (UniProt P51946)
inactive: [1] 0.043 | filanesib 0.005 | zotarolimus -0.044 | idasanutlin 0.018 | alisertib -0.011 | [2] 0.026 | gefitinib -0.03 | [3] -0.002 | lapatinib 0.023 | pictilisib 0.007

CSE1L (UniProt P55060)
inactive: [1] 0.024 | filanesib -0.1 | zotarolimus 0.027 | idasanutlin -0.135 | alisertib -0.059 | [2] 0.005 | gefitinib -0.018 | [3] -0.019 | lapatinib -0.036 | pictilisib -0.015

CAD (UniProt P27708)
inactive: [1] 0.019 | filanesib -0.054 | zotarolimus -0.014 | idasanutlin -0.03 | alisertib -0.058 | [2] -0.011 | gefitinib -0.044 | [3] 0.047 | lapatinib -0.031 | pictilisib -0.04

CRLF3 (UniProt Q8IUI8)
UniProt Q8IUI8, sequence (Q8IUI8 whole entry, looked up): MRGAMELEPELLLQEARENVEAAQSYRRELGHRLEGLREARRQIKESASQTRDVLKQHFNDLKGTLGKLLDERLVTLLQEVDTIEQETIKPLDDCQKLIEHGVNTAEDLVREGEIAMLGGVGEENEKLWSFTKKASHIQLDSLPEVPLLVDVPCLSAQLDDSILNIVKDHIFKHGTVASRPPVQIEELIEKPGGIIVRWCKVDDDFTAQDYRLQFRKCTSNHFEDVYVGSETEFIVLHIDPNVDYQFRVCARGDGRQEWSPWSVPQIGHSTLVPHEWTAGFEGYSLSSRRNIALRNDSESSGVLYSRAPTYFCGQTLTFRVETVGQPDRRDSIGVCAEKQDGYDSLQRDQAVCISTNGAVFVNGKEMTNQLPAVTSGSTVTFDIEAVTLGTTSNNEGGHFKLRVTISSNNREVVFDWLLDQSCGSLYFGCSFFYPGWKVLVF
inactive: [1] -0.006 | filanesib -0.049 | zotarolimus 0.016 | idasanutlin 0.039 | alisertib 0.005 | [2] -0.05 | gefitinib 0.018 | [3] 0.014 | lapatinib 0.035 | pictilisib 0.051

CKB (UniProt P12277)
inactive: [1] -0.031 | filanesib -0.097 | zotarolimus 0.061 | idasanutlin -0.047 | alisertib -0.093 | [2] -0.007 | gefitinib 0.002 | [3] 0.01 | lapatinib 0.016 | pictilisib 0.022

CASP2 (UniProt P42575)
UniProt P42575, sequence (P42575 whole entry, looked up): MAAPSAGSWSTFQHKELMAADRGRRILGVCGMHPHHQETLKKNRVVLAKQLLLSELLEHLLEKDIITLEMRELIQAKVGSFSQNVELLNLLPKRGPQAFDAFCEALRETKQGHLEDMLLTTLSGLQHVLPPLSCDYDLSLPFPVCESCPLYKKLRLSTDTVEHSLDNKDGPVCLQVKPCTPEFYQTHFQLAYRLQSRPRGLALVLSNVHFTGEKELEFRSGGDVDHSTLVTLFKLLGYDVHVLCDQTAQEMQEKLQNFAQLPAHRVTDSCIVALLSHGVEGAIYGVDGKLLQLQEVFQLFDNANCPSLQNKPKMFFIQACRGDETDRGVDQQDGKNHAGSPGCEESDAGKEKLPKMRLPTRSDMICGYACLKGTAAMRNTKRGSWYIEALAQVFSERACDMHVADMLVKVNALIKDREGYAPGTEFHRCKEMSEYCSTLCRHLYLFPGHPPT
active: lapatinib -0.323
inactive: [1] 0.122 | filanesib -0.02 | zotarolimus 0.047 | idasanutlin -0.067 | alisertib -0.019 | [2] -0.245 | gefitinib -0.082 | [3] 0.072 | pictilisib 0.069

CBR1 (UniProt P16152)
inactive: [1] 0 | filanesib -0.024 | zotarolimus 0.071 | idasanutlin -0.074 | alisertib -0.036 | [2] 0.001 | gefitinib -0.004 | [3] 0.028 | lapatinib 0.037 | pictilisib -0.035

CDC25B isoform 4 (UniProt P30305)
UniProt P30305, sequence (P30305 whole entry, looked up): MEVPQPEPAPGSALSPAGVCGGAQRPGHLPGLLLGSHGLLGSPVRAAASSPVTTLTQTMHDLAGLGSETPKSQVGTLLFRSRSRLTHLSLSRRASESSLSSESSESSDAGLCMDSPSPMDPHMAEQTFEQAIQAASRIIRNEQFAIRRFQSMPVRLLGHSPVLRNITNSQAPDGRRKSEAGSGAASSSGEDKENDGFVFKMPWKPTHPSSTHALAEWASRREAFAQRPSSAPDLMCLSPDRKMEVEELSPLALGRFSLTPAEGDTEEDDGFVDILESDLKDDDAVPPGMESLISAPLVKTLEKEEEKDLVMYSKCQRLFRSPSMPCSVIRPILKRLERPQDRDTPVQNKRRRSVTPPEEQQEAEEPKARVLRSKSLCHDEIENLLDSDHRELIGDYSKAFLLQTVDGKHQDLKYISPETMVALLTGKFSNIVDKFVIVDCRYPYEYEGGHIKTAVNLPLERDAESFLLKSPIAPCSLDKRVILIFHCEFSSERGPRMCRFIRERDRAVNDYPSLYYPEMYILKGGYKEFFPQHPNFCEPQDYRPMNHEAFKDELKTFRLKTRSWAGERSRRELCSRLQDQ
inactive: [1] -0.038 | filanesib 0.005 | zotarolimus -0.056 | idasanutlin 0.052 | alisertib -0.018 | [2] 0.026 | gefitinib -0.013 | [3] 0.068 | lapatinib -0.012 | pictilisib 0.03

CALB1 (UniProt P05937)
UniProt P05937, sequence (P05937 whole entry, looked up): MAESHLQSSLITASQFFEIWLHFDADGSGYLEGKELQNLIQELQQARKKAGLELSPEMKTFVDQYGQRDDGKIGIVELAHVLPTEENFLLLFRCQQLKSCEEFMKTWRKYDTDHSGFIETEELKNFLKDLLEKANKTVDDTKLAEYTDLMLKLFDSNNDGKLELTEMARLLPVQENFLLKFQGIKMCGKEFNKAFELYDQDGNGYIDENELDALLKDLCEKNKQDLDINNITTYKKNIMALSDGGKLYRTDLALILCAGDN
inactive: [1] 0.029 | filanesib -0.192 | zotarolimus 0.006 | idasanutlin -0.024 | alisertib -0.022 | [2] -0.071 | gefitinib -0.024 | [3] 0.015 | lapatinib 0.013 | pictilisib 0.027

C9orf64 (UniProt Q5T6V5)
inactive: [1] 0.07 | filanesib -0.091 | zotarolimus 0.038 | idasanutlin -0.062 | alisertib 0.078 | [2] -0.079 | gefitinib -0.062 | [3] -0.022 | lapatinib 0.043 | pictilisib -0.055

COMT (UniProt P21964)
inactive: [1] -0.097 | filanesib -0.054 | zotarolimus 0.034 | idasanutlin -0.093 | alisertib 0.009 | [2] 0.15 | gefitinib 0.043 | [3] 0.004 | lapatinib -0.042 | pictilisib 0.136

COX15 (UniProt Q7KZN9)
inactive: [1] 0.04 | filanesib -0.046 | zotarolimus 0.005 | idasanutlin -0.055 | alisertib -0.054 | [2] -0.012 | gefitinib -0.001 | [3] 0.052 | lapatinib 0.001 | pictilisib 0.071

C19orf53 (UniProt Q9UNZ5)
inactive: [1] -0.225 | filanesib 0.375 | zotarolimus 0.042 | idasanutlin 0.209 | alisertib -0.086 | [2] -0.067 | gefitinib -0.045 | [3] -0.167 | lapatinib 0.184 | pictilisib -0.073

COASY isoform 2 (UniProt Q13057)
inactive: [1] 0.034 | filanesib -0.061 | zotarolimus 0.024 | idasanutlin -0.071 | alisertib -0.038 | [2] 0.01 | gefitinib -0.038 | [3] 0.045 | lapatinib 0.043 | pictilisib 0.028

CPSF1 (UniProt Q10570)
UniProt Q10570, sequence (Q10570 whole entry, looked up): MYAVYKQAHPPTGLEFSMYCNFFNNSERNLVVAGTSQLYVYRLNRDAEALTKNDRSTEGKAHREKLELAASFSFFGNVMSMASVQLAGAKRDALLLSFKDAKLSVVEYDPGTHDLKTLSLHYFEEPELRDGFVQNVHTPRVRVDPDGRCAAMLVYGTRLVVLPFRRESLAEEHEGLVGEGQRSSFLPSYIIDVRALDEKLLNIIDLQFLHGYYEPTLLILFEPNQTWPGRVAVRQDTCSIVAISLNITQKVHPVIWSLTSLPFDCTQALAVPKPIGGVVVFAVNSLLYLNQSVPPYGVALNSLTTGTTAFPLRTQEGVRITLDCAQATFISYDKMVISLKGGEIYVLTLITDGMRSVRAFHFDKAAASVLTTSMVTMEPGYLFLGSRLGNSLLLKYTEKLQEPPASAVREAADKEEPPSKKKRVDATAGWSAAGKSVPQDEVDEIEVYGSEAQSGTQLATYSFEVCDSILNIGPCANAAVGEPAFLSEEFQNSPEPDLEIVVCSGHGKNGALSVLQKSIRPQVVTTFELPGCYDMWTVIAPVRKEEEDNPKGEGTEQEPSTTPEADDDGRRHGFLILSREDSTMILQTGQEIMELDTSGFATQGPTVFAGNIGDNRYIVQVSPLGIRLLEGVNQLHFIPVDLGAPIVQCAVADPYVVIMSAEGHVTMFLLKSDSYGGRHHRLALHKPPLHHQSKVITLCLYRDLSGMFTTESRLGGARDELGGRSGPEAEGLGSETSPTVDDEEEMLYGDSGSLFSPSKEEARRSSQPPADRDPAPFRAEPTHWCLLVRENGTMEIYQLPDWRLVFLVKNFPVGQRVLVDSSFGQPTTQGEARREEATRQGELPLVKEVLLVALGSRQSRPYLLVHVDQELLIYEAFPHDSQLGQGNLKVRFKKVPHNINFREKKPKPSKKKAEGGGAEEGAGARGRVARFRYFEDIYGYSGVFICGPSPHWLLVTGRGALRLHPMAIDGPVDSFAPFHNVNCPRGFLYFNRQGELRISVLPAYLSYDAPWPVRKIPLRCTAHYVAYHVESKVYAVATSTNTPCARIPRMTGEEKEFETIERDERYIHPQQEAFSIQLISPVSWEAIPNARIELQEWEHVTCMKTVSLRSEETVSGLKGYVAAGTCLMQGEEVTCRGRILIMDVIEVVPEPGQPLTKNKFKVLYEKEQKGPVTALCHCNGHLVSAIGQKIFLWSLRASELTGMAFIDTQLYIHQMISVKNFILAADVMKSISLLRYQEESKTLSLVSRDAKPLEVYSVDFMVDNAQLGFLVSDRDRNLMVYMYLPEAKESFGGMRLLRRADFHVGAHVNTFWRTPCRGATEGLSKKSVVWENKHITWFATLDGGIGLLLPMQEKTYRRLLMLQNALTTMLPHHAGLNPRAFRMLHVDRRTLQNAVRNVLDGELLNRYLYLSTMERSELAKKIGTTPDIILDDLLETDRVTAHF
inactive: [1] -0.042 | filanesib 0.164 | zotarolimus 0.095 | idasanutlin 0.053 | alisertib -0.08 | [2] 0.02 | gefitinib -0.079 | [3] 0.01 | lapatinib 0.029 | pictilisib -0.058

CD53 (UniProt P19397)
inactive: [1] -0.1 | filanesib 0.025 | zotarolimus -0.022 | idasanutlin 0.084 | alisertib -0.04 | [2] 0.154 | gefitinib 0.053 | [3] 0.102 | lapatinib -0.208 | pictilisib 0.276

CDK6 (UniProt Q00534)
inactive: [1] -0.012 | filanesib 0.037 | zotarolimus 0.021 | idasanutlin -0.06 | alisertib -0.051 | [2] 0.036 | gefitinib 0 | [3] -0.012 | lapatinib -0.019 | pictilisib 0.015

CHAMP1 (UniProt Q96JM3)
inactive: [1] -0.001 | filanesib -0.008 | zotarolimus 0.07 | idasanutlin 0.005 | alisertib 0.006 | [2] 0.025 | gefitinib 0.029 | [3] 0.022 | lapatinib -0.065 | pictilisib 0.107

CDK9 isoform 2 (UniProt P50750)
UniProt P50750, sequence (P50750 whole entry, looked up): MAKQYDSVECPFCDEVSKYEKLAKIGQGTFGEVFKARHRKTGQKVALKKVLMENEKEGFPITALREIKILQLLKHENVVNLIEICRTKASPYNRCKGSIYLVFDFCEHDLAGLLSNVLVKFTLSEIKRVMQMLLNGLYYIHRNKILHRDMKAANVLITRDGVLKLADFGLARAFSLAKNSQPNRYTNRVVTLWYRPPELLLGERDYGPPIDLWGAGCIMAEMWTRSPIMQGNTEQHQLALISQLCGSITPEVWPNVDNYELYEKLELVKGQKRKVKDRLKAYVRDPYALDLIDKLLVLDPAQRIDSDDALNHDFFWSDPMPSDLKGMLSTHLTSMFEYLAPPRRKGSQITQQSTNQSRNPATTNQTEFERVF
inactive: [1] -0.103 | filanesib 0.154 | zotarolimus 0.015 | idasanutlin 0.114 | alisertib -0.093 | [2] -0.182 | gefitinib -0.031 | [3] -0.067 | lapatinib -0.055 | pictilisib 0.014

C16orf58 (UniProt Q96GQ5)
inactive: [1] -0.059 | filanesib -0.148 | zotarolimus -0.043 | idasanutlin -0.053 | alisertib -0.009 | [2] -0.009 | gefitinib 0.044 | [3] 0.037 | lapatinib 0.004 | pictilisib 0.015

CNOT4 isoform 6 (UniProt O95628)
UniProt O95628, sequence (O95628 whole entry, looked up): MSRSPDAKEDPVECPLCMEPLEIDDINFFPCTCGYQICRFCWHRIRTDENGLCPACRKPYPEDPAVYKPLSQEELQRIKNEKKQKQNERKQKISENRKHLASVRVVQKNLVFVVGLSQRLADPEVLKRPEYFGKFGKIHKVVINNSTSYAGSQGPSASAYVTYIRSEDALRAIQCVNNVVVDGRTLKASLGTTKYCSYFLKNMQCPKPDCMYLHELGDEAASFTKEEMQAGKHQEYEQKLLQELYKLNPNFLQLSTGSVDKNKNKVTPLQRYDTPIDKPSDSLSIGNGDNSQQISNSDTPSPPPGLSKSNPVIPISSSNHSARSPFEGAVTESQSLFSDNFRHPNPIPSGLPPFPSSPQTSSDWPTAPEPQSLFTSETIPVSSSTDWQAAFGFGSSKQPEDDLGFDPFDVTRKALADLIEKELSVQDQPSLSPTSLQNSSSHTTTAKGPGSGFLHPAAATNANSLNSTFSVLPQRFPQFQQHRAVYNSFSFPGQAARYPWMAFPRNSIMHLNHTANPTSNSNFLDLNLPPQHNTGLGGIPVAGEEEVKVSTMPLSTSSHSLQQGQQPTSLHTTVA
inactive: [1] -0.057 | filanesib 0.017 | zotarolimus -0.023 | idasanutlin -0.001 | alisertib -0.036 | [2] 0.037 | gefitinib -0.007 | [3] -0.012 | lapatinib -0.008 | pictilisib 0.036
